According to PubChem BioAssay (NCI):
About 83,000 compounds went through this panel and 20% of them were active in at least one assay; those are over-represented in the sample as a whole.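 Note: values are percent growth. 100 is the growth of untreated cells, values between 100 and 0 indicate rising inhibition; between -100 and 0 indicates cell death.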 Activity calls are given as the source filed them. How the source made its calls: active means growth percent below 10; inactive means the rest.

How the values were obtained:
Experiment in all cases: NCI-60 one-dose screen, 48 h (100 = growth as untreated, 0 = no growth, -100 = all killed)
Details in all cases: 10 µM unless noted
NCI-H23 lung = test system: NCI-H23 lung
NCI-H226 lung = test system: NCI-H226 lung
NCI-H322M lung = test system: NCI-H322M lung
HOP-62 NSCLC = test system: HOP-62 NSCLC
NCI-H460 lung = test system: NCI-H460 lung
HOP-92 NSCLC = test system: HOP-92 NSCLC
NCI-H522 lung = test system: NCI-H522 lung
A549/ATCC NSCLC = test system: A549/ATCC NSCLC
786-0 renal = test system: 786-0 renal
COLO 205 colon = test system: COLO 205 colon
DU-145 prostate = test system: DU-145 prostate
K-562 leukemia = test system: K-562 leukemia
MALME-3M melanoma = test system: MALME-3M melanoma
MDA-MB-231 breast = test system: MDA-MB-231 breast
RXF 393 renal = test system: RXF 393 renal
SF-268 CNS = test system: SF-268 CNS
SF-295 CNS = test system: SF-295 CNS
SF-539 CNS = test system: SF-539 CNS
M14 melanoma = test system: M14 melanoma

Measured: growth

COc1ccc(/C(=N/O)c2cc(F)c(F)c(OC)c2F)cc1O
active: NCI-H460 lung 9.72% | NCI-H522 lung -56.7% | SF-295 CNS 1.83% | SF-539 CNS -22.8%
inactive: NCI-H23 lung 39.2% | NCI-H226 lung 85.7% | NCI-H322M lung 46% | HOP-62 NSCLC 21.5% | HOP-92 NSCLC 50.8% | A549/ATCC NSCLC 42% | 786-0 renal 45% | COLO 205 colon 62.1% | DU-145 prostate 16.9% | K-562 leukemia 10.3% | MALME-3M melanoma 60.7% | MDA-MB-231 breast 47.8% | RXF 393 renal 16.7% | SF-268 CNS 48.1% | M14 melanoma 15.4%

CNC(=O)c1cc(Oc2ccc3c(c2)sc2nc(-c4ccc(Cl)cc4)cn23)ccn1
inactive: NCI-H23 lung 72.6% | NCI-H226 lung 38.9% | NCI-H322M lung 92.9% | HOP-62 NSCLC 62.5% | NCI-H460 lung 81.8% | HOP-92 NSCLC 76.8% | NCI-H522 lung 61.7% | A549/ATCC NSCLC 79.4% | 786-0 renal 77.9% | COLO 205 colon 114% | DU-145 prostate 96.3% | K-562 leukemia 85.8% | MALME-3M melanoma 72.7% | MDA-MB-231 breast 77% | RXF 393 renal 83.5% | SF-268 CNS 63.3% | SF-295 CNS 80.1% | SF-539 CNS 76% | M14 melanoma 94.7%

C=C1C(=O)O[C@H]2[C@H]1CC/C(COC(=O)NCc1cc(OC)cc(OC)c1)=C\CC[C@@]1(C)O[C@@H]21
inactive: NCI-H23 lung 20.8% | NCI-H226 lung 13.2% | NCI-H322M lung 73.4% | HOP-62 NSCLC 44.9% | NCI-H460 lung 34.9% | A549/ATCC NSCLC 51.2% | SF-268 CNS 21.4% | SF-295 CNS 81.4%
active: HOP-92 NSCLC -21.6% | NCI-H522 lung -52.7% | 786-0 renal -37.7% | COLO 205 colon -64.9% | DU-145 prostate -6.21% | K-562 leukemia 3.43% | MALME-3M melanoma -44.1% | MDA-MB-231 breast -5.09% | RXF 393 renal -41.9% | SF-539 CNS 5.25% | M14 melanoma -31%

O=S(=O)(NCCCNc1cc(-c2cn(-c3ccccc3)nc2-c2cccc(O)c2)ccn1)c1ccc(Cl)cc1
active: HOP-92 NSCLC -6.58% | 786-0 renal -11.8% | COLO 205 colon -68.5% | K-562 leukemia -8.45% | MALME-3M melanoma -19.3% | MDA-MB-231 breast -17.3% | SF-295 CNS -47.9% | M14 melanoma 8.6%
inactive: NCI-H23 lung 33.1% | NCI-H226 lung 24.8% | NCI-H322M lung 25.2% | HOP-62 NSCLC 29.1% | NCI-H460 lung 10.9% | NCI-H522 lung 20.2% | A549/ATCC NSCLC 18.8% | DU-145 prostate 39.9% | RXF 393 renal 14.9% | SF-268 CNS 30.6% | SF-539 CNS 21.6%

CS(=O)(=O)N(c1cc(-c2ccc3ncnc(Nc4cccc(Cl)c4)c3c2)cnc1Cl)S(C)(=O)=O
inactive: NCI-H23 lung 18.3% | NCI-H226 lung 30.1% | HOP-62 NSCLC 19.2% | NCI-H460 lung 14.1% | NCI-H522 lung 19.6% | 786-0 renal 17.5% | DU-145 prostate 21.6% | K-562 leukemia 26.5% | SF-268 CNS 24% | M14 melanoma 21.8%
active: NCI-H322M lung -1.94% | HOP-92 NSCLC -20.5% | A549/ATCC NSCLC 9.62% | COLO 205 colon 2.1% | MALME-3M melanoma -24.7% | MDA-MB-231 breast 7.55% | RXF 393 renal -20.1% | SF-295 CNS -4.24% | SF-539 CNS -8.58%

O=C(CNC(=O)c1cccc2ccccc12)Nc1ccccc1Oc1ccccc1
active: NCI-H460 lung -2.87% | HOP-92 NSCLC -1.24% | NCI-H522 lung -10.5% | A549/ATCC NSCLC 9.48% | COLO 205 colon -8.22% | DU-145 prostate 3.85% | K-562 leukemia 7.84% | SF-539 CNS 1.63%
inactive: NCI-H23 lung 20.9% | NCI-H226 lung 49.2% | NCI-H322M lung 41.8% | HOP-62 NSCLC 24.6% | 786-0 renal 16.3% | MALME-3M melanoma 71.8% | MDA-MB-231 breast 15% | RXF 393 renal 31.1% | SF-268 CNS 18.1% | SF-295 CNS 13.6% | M14 melanoma 17.2%

CC1CCN(C(=O)CSc2nc3sc4c(c3c(=O)[nH]2)CCCC4)CC1
inactive: NCI-H23 lung 113% | NCI-H226 lung 100% | NCI-H322M lung 104% | HOP-62 NSCLC 103% | NCI-H460 lung 120% | HOP-92 NSCLC 88.2% | NCI-H522 lung 89.9% | A549/ATCC NSCLC 106% | 786-0 renal 110% | COLO 205 colon 112% | DU-145 prostate 101% | K-562 leukemia 86.1% | MALME-3M melanoma 109% | MDA-MB-231 breast 105% | RXF 393 renal 117% | SF-268 CNS 113% | SF-295 CNS 88.4% | SF-539 CNS 98.2% | M14 melanoma 109%

Cc1cc(NC(=O)COC(=O)c2sc3cc(F)ccc3c2Cl)no1
inactive: NCI-H23 lung 108% | NCI-H226 lung 101% | NCI-H322M lung 112% | HOP-62 NSCLC 96.2% | NCI-H460 lung 116% | HOP-92 NSCLC 91.8% | NCI-H522 lung 99.3% | A549/ATCC NSCLC 103% | 786-0 renal 101% | COLO 205 colon 104% | DU-145 prostate 116% | K-562 leukemia 111% | MALME-3M melanoma 100% | MDA-MB-231 breast 98.6% | RXF 393 renal 32.6% | SF-268 CNS 120% | SF-295 CNS 112% | SF-539 CNS 105% | M14 melanoma 102%

O=C(O)C(=Cc1c2ccccc2cc2ccccc12)C(=O)O
inactive: NCI-H23 lung 91.3% | NCI-H226 lung 109% | NCI-H322M lung 100% | HOP-62 NSCLC 105% | NCI-H460 lung 112% | HOP-92 NSCLC 105% | NCI-H522 lung 89.7% | A549/ATCC NSCLC 92.1% | 786-0 renal 106% | COLO 205 colon 113% | DU-145 prostate 118% | K-562 leukemia 100% | MALME-3M melanoma 97.9% | MDA-MB-231 breast 103% | RXF 393 renal 115% | SF-268 CNS 108% | SF-295 CNS 100% | SF-539 CNS 97.3% | M14 melanoma 100%

Cc1ccc2nc(SCn3nnc4ccccc4c3=O)[nH]c2c1
inactive: NCI-H23 lung 100% | NCI-H226 lung 110% | NCI-H322M lung 135% | HOP-62 NSCLC 88.9% | NCI-H460 lung 99.5% | HOP-92 NSCLC 82.8% | NCI-H522 lung 89.5% | A549/ATCC NSCLC 113% | 786-0 renal 107% | COLO 205 colon 75.9% | DU-145 prostate 96.5% | K-562 leukemia 74.4% | MALME-3M melanoma 323% | MDA-MB-231 breast 97.9% | RXF 393 renal 117% | SF-268 CNS 111% | SF-295 CNS 109% | SF-539 CNS 86.4% | M14 melanoma 102%

COc1ccc(/C=C(\C#N)c2ccc([N+](=O)[O-])cc2)c2ccccc12
inactive: NCI-H23 lung 65.3% | NCI-H226 lung 16.1% | NCI-H322M lung 51.6% | HOP-62 NSCLC 27.1% | NCI-H460 lung 64.6% | HOP-92 NSCLC 50.1% | NCI-H522 lung 34% | A549/ATCC NSCLC 48.7% | 786-0 renal 34.5% | COLO 205 colon 81.4% | DU-145 prostate 60.9% | K-562 leukemia 44.7% | MALME-3M melanoma 14.6% | MDA-MB-231 breast 45% | RXF 393 renal 58.3% | SF-268 CNS 39.8% | SF-295 CNS 70.7% | SF-539 CNS 49.4% | M14 melanoma 65.7%

CCO/C=N/NC(=O)c1ccncc1
inactive: NCI-H23 lung 102% | NCI-H226 lung 106% | NCI-H322M lung 107% | HOP-62 NSCLC 103% | NCI-H460 lung 104% | HOP-92 NSCLC 104% | NCI-H522 lung 98% | A549/ATCC NSCLC 106% | 786-0 renal 105% | COLO 205 colon 110% | DU-145 prostate 105% | K-562 leukemia 108% | MALME-3M melanoma 106% | MDA-MB-231 breast 109% | RXF 393 renal 109% | SF-268 CNS 101% | SF-295 CNS 116% | SF-539 CNS 111% | M14 melanoma 114%

O=C(Cc1n[nH]c(=O)c2ccccc12)OCc1c(Cl)cccc1Cl
inactive: NCI-H23 lung 103% | NCI-H226 lung 77.5% | NCI-H322M lung 107% | HOP-62 NSCLC 69.1% | NCI-H460 lung 26.3% | HOP-92 NSCLC 88.2% | NCI-H522 lung 98.9% | A549/ATCC NSCLC 96.4% | 786-0 renal 81.6% | COLO 205 colon 112% | DU-145 prostate 130% | K-562 leukemia 46.4% | MALME-3M melanoma 100% | MDA-MB-231 breast 72.9% | RXF 393 renal 52.5% | SF-268 CNS 60.9% | SF-295 CNS 55.1% | SF-539 CNS 94.9% | M14 melanoma 97.4%

O=C(Nc1ccc(I)cc1)c1cc([N+](=O)[O-])ccc1O
active: NCI-H23 lung 8.5% | HOP-92 NSCLC -6.55% | NCI-H522 lung -1.54% | MALME-3M melanoma -2.87% | RXF 393 renal 7.47%
inactive: NCI-H226 lung 45.9% | NCI-H322M lung 29.7% | HOP-62 NSCLC 23.8% | NCI-H460 lung 33.7% | A549/ATCC NSCLC 44.1% | 786-0 renal 39.6% | COLO 205 colon 37.1% | DU-145 prostate 51.4% | K-562 leukemia 18.7% | MDA-MB-231 breast 16.2% | SF-268 CNS 39.4% | SF-295 CNS 33.7% | SF-539 CNS 20.4% | M14 melanoma 31.3%

ClC1=C(Cl)C(Cl)=C(Cl)C1=Cc1ccc(Cl)cc1Cl
active: NCI-H23 lung -53.5% | NCI-H226 lung -33.9% | NCI-H460 lung -16.3% | HOP-92 NSCLC -81% | NCI-H522 lung -22.8% | A549/ATCC NSCLC -38.4% | 786-0 renal -40.3% | COLO 205 colon -34.1% | DU-145 prostate -5.47% | K-562 leukemia 0.397% | MALME-3M melanoma -30.8% | MDA-MB-231 breast -10.8% | RXF 393 renal -94.8% | SF-268 CNS -43.4% | SF-295 CNS -16.6% | SF-539 CNS -30% | M14 melanoma -30.1%
inactive: NCI-H322M lung 11.3% | HOP-62 NSCLC 10.9%

CCN(CC)CCC(=O)c1cccc2ccccc12
inactive: NCI-H23 lung 95.3% | NCI-H226 lung 104% | NCI-H322M lung 103% | HOP-62 NSCLC 112% | NCI-H460 lung 110% | HOP-92 NSCLC 99.4% | A549/ATCC NSCLC 98.6% | 786-0 renal 102% | COLO 205 colon 124% | DU-145 prostate 108% | K-562 leukemia 89.6% | MALME-3M melanoma 98.6% | MDA-MB-231 breast 94.8% | RXF 393 renal 102% | SF-268 CNS 109% | SF-295 CNS 101% | SF-539 CNS 92.4% | M14 melanoma 111%
active: NCI-H522 lung 9.95%
